According to PubChem BioAssay AID1159580 (chemical genetic matrix, 2015):
Values joined by “and” are separate entries in the source; they are usually repeats but may differ in a detail not shown here. Equal entries are not always repeated. The campaign covered roughly 5,500 compounds. About 2,000 (36%) were called active. Another 18% or so got no clear call; they are omitted. Rule as the data show it: active = normalized growth mostly below about 0.91 (no sharp cut-off); inconclusive = no clear call, values can overlap the other calls; inactive = mostly above about 0.92. This is one part of the list.

Assay: chemical genetic growth profiling, strain panel (AID 1159580);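 also: tested at 20 µM; growth read once vehicle control cultures reached saturation at 30 °C; 1 = growth at the plate median or of vehicle wells; lower values mean less growth of the strain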
Conditions: S. cerevisiae deletion strains, growth OD
[1] = locus YAL013W, strain DEP1, stronger effect = lower value
[2] = locus YBR229C, strain ROT2, stronger effect = lower value
[3] = locus YDL101C, strain DUN1, stronger effect = lower value
[4] = locus YDR150W, strain NUM1, stronger effect = lower value
[5] = locus YEL061C, strain CIN8, stronger effect = lower value
[6] = locus YGR078C, strain PAC10, stronger effect = lower value
[7] = locus YHR030C, strain SLT2, stronger effect = lower value
[8] = locus YJR043C, strain POL32, stronger effect = lower value
[9] = locus YJR075W, strain HOC1, stronger effect = lower value
[10] = locus YLR039C, strain RIC1, stronger effect = lower value
[11] = locus YLR262C, strain YPT6, stronger effect = lower value
[12] = locus YNL322C, strain KRE1, stronger effect = lower value
[13] = locus YOL006C, strain TOP1, stronger effect = lower value
[14] = locus YPL241C, strain CIN2, stronger effect = lower value

Measured: normalized growth

CC(=O)Nc1cc([As](=O)(O)O)ccc1O
inactive: [1] 0.996 | locus YAL021C, strain ccr4, stronger effect = lower value 1.01 | locus YAL026C, strain drs2, stronger effect = lower value 1.01 | locus YAL030W, strain snc1, stronger effect = lower value 1.01 | locus YBL061C, strain skt5, stronger effect = lower value 1 | locus YBR009C, strain hhf1, stronger effect = lower value 1.01 | locus YBR021W, strain FUR4, stronger effect = lower value 1.05 | locus YBR023C, strain chs3, stronger effect = lower value 1.01 | locus YBR171W, strain sec66, stronger effect = lower value 1.01 | [2] 1.01 | locus YBR231C, strain swc5, stronger effect = lower value 1.01 | locus YBR279W, strain paf1, stronger effect = lower value 0.999 | locus YCL011C, strain gbp2, stronger effect = lower value 1.02 | locus YCL016C, strain dcc1, stronger effect = lower value 0.994 | locus YCL029C, strain bik1, stronger effect = lower value 0.981 | locus YCL061C, strain MRC1, stronger effect = lower value 0.995 | locus YCL069W, strain vba3, stronger effect = lower value 1.01 | locus YCR088W, strain abp1, stronger effect = lower value 1.01 | locus YDL005C, strain med2, stronger effect = lower value 1 | locus YDL035C, strain GPR1, stronger effect = lower value 0.999 | locus YDL040C, strain nat1, stronger effect = lower value 1.01 | locus YDL074C, strain BRE1, stronger effect = lower value 0.936 | [3] 0.992 | locus YDL185W, strain tfp1, stronger effect = lower value 0.945 | locus YDL192W, strain arf1, stronger effect = lower value 0.994 | locus YDR001C, strain nth1, stronger effect = lower value 1.02 | locus YDR069C, strain doa4, stronger effect = lower value 1.01 | locus YDR101C, strain arx1, stronger effect = lower value 0.936 | locus YDR137W, strain rgp1, stronger effect = lower value 1.01 | [4] 0.997 | locus YDR159W, strain sac3, stronger effect = lower value 0.988 | locus YDR162C, strain NBP2, stronger effect = lower value 0.996 | locus YDR195W, strain ref2 0.995 | locus YDR297W, strain sur2, stronger effect = lower value 1.01 | locus YDR318W, strain mcm21, stronger effect = lower value 1 | locus YDR334W, strain swr1, stronger effect = lower value 1.02 | locus YDR335W, strain msn5, stronger effect = lower value 1.01 | locus YDR388W, stronger effect = lower value 0.997 | locus YDR392W, strain spt3, stronger effect = lower value 0.905 | locus YDR502C, strain sam2, stronger effect = lower value 1.02 | locus YEL003W, strain gim4, stronger effect = lower value 1.01 | locus YEL037C, strain rad23, stronger effect = lower value 1.01 | locus YEL061C, strain CIN8 (second series), stronger effect = lower value 1.02 | [5] 1 | locus YER015W, strain faa2, stronger effect = lower value 0.998 | locus YER016W, strain bim1, stronger effect = lower value 1.01 | locus YER110C, stronger effect = lower value 0.983 | locus YER111C, strain swi4, stronger effect = lower value 1 | locus YER155C, strain BEM2 (second series), stronger effect = lower value 0.982 | locus YER155C, strain BEM2, stronger effect = lower value 1.01 | locus YER167W, strain BCK2, stronger effect = lower value 0.996 | locus YFR010W, strain ubp6, stronger effect = lower value 1.03 | locus YGL078C, strain dbp3, stronger effect = lower value 0.985 | locus YGL086W, strain mad1, stronger effect = lower value 0.996 | locus YGL167C, strain pmr1, stronger effect = lower value 1.01 | locus YGL173C, strain kem1, stronger effect = lower value 1.01 | locus YGL227W, strain vid30, stronger effect = lower value 1.01 | locus YGL240W, strain doc1, stronger effect = lower value 0.978 | locus YGL248W, strain PDE1, stronger effect = lower value 1.01 | locus YGL253W, strain hxk2, stronger effect = lower value 1.02 | [6] 1 | locus YGR135W, strain pre9, stronger effect = lower value 1.01 | locus YGR252W, strain gcn5, stronger effect = lower value 1.11 | locus YHR013C, strain ard1, stronger effect = lower value 0.997 | locus YHR027C, strain rpn1, stronger effect = lower value 1.02 | [7] 0.981 and 1.03 | locus YHR079C, strain IRE1 (second series), stronger effect = lower value 0.983 | locus YHR079C, strain IRE1, stronger effect = lower value 1.01 | locus YHR094C, strain hxt1, stronger effect = lower value 0.996 | locus YHR129C, strain ARP1, stronger effect = lower value 0.985 | locus YHR142W, strain chs7, stronger effect = lower value 1.03 | locus YHR200W, strain rpn10, stronger effect = lower value 0.991 | locus YIL066C, strain RNR3, stronger effect = lower value 0.998 | locus YIL073C, strain SPO22, stronger effect = lower value 0.99 | locus YIL125W, strain kgd1, stronger effect = lower value 0.985 | locus YIR030C, strain dcg1, stronger effect = lower value 0.992 | locus YJL092W, strain hpr5, stronger effect = lower value 1 | locus YJL095W, strain BCK1 (second series), stronger effect = lower value 1.03 | locus YJL095W, strain BCK1, stronger effect = lower value 1.03 and 1.02 | locus YJL115W, strain asf1, stronger effect = lower value 1.01 | locus YJL129C, strain trk1, stronger effect = lower value 1.01 | locus YJL134W, strain LCB3, stronger effect = lower value 0.997 | locus YJL154C, strain vps35, stronger effect = lower value 1.01 | locus YJL164C, strain tpk1, stronger effect = lower value 1 | locus YJL166W, strain qcr8, stronger effect = lower value 0.999 | locus YJL168C, strain set2, stronger effect = lower value 0.932 | locus YJL187C, strain SWE1 (second series), stronger effect = lower value 0.995 | locus YJL187C, strain SWE1, stronger effect = lower value 1.04 | [8] 0.997 | locus YJR066W, strain TOR1, stronger effect = lower value 0.961 | [9] 0.983 | locus YKL009W, strain mrt4, stronger effect = lower value 0.956 | locus YKL068W, stronger effect = lower value 0.986 | locus YKL085W, strain MDH1 (second series), stronger effect = lower value 0.982 | locus YKL085W, strain MDH1, stronger effect = lower value 0.982 | locus YKL160W, strain elf1, stronger effect = lower value 0.981 | locus YKR001C, strain vps1, stronger effect = lower value 0.999 | locus YKR026C, strain gcn3, stronger effect = lower value 1 | locus YKR091W, strain srl3, stronger effect = lower value 1.01 | locus YLL001W, strain dnm1, stronger effect = lower value 0.99 | locus YLL026W, stronger effect = lower value 1 | locus YLL041C, strain sdh2, stronger effect = lower value 1 | locus YLR027C, strain aat2, stronger effect = lower value 1 | [10] 1.01 | locus YLR058C, strain SHM2, stronger effect = lower value 0.994 | locus YLR102C, strain apc9, stronger effect = lower value 0.984 | locus YLR113W, strain HOG1, stronger effect = lower value 1.01 | locus YLR221C, strain rsa3, stronger effect = lower value 1.02 | locus YLR258W, strain gsy2, stronger effect = lower value 0.998 | locus YLR262C, strain YPT6 (second series), stronger effect = lower value 0.999 | [11] 1.01 | locus YLR268W, strain sec22, stronger effect = lower value 0.964 | locus YLR320W, strain mms22, stronger effect = lower value 0.995 | locus YLR330W, strain CHS5, stronger effect = lower value 1 | locus YLR342W, strain FKS1 (second series), stronger effect = lower value 1.01 | locus YLR342W, strain FKS1, stronger effect = lower value 1.01 | locus YLR357W, strain rsc2, stronger effect = lower value 1 | locus YLR370C, strain arc18, stronger effect = lower value 1.01 | locus YLR371W, strain rom2, stronger effect = lower value 0.984 | locus YLR384C, strain iki3, stronger effect = lower value 0.998 | locus YLR418C, strain cdc73, stronger effect = lower value 0.997 | locus YML016C, strain PPZ1, stronger effect = lower value 0.995 | locus YML032C, strain rad52, stronger effect = lower value 1.03 | locus YML120C, strain ndi1, stronger effect = lower value 1.01 | locus YML124C, strain tub3, stronger effect = lower value 0.981 | locus YMR058W, strain fet3, stronger effect = lower value 1.01 | locus YMR078C, strain ctf18, stronger effect = lower value 0.976 | locus YMR125W, strain sto1, stronger effect = lower value 1 | locus YMR129W, stronger effect = lower value 1.01 | locus YMR205C, strain PFK2, stronger effect = lower value 0.994 | locus YMR223W, strain ubp8, stronger effect = lower value 1.01 | locus YMR231W, strain pep5, stronger effect = lower value 0.996 | locus YMR307W, strain GAS1, stronger effect = lower value 1.17 | locus YNL067W, strain RPL9B, stronger effect = lower value 0.983 | locus YNL071W, strain lat1, stronger effect = lower value 1.01 | locus YNL183C, strain NPR1, stronger effect = lower value 0.973 | locus YNL209W, strain ssb2, stronger effect = lower value 1.01 | locus YNL233W, strain BNI4, stronger effect = lower value 1.01 | locus YNL248C, strain rpa49, stronger effect = lower value 0.987 | locus YNL250W, strain rad50, stronger effect = lower value 0.976 | locus YNL271C, strain bni1, stronger effect = lower value 0.983 | locus YNL298W, strain CLA4, stronger effect = lower value 1 | locus YNL307C, strain MCK1, stronger effect = lower value 0.981 | locus YNL322C, strain KRE1 (second series), stronger effect = lower value 0.992 | [12] 1 | locus YNR049C, strain mso1, stronger effect = lower value 1.01 | locus YNR052C, strain pop2, stronger effect = lower value 1 | [13] 0.999 | locus YOL012C, strain htz1 0.886 | locus YOL147C, strain pex11, stronger effect = lower value 0.995 | locus YOR001W, strain rrp6, stronger effect = lower value 0.989 | locus YOR061W, strain CKA2, stronger effect = lower value 0.993 | locus YOR069W, strain VPS5, stronger effect = lower value 0.998 | locus YOR070C, strain gyp1, stronger effect = lower value 1 | locus YOR080W, strain dia2, stronger effect = lower value 1 | locus YOR083W, strain WHI5, stronger effect = lower value 0.978 | locus YOR106W, strain vam3, stronger effect = lower value 0.99 | locus YOR136W, strain idh2, stronger effect = lower value 0.974 | locus YOR144C, strain elg1, stronger effect = lower value 0.992 | locus YOR184W, strain ser1, stronger effect = lower value 0.988 | locus YOR231W, strain MKK1, stronger effect = lower value 1 | locus YOR265W, strain rbl2, stronger effect = lower value 0.998 | locus YOR270C, strain vph1, stronger effect = lower value 1.05 | locus YOR290C, strain snf2, stronger effect = lower value 0.993 | locus YOR316C, strain cot1, stronger effect = lower value 0.985 | locus YPL051W, strain arl3, stronger effect = lower value 1 | locus YPL078C, strain atp4, stronger effect = lower value 0.982 | locus YPL106C, strain sse1, stronger effect = lower value 0.985 | locus YPL240C, strain hsp82, stronger effect = lower value 0.998 | [14] 1 | locus YPL256C, strain CLN2, stronger effect = lower value 1.03 | locus YPR119W, strain clb2, stronger effect = lower value 0.983 | locus YPR141C, strain kar3, stronger effect = lower value 0.988 | locus YPR163C, strain tif3, stronger effect = lower value 0.997 | locus YPR167C, strain met16, stronger effect = lower value 0.994 | strain wtn01, stronger effect = lower value 0.964

O=[N+]([O-])c1ccc2nsnc2c1
inactive: [4] 0.825 | locus YGR229C, strain SMI1, stronger effect = lower value 0.979 | [10] 0.795 | [11] 0.83 | [12] 0.999
active: [1] 0.836 | [2] 0.643 | [3] 0.583 | [5] 0.626 | [6] 0.699 | [7] 0.109 | locus YHR087W, strain rtc3, stronger effect = lower value 0.649 | [8] 0.828 | [9] 0.55 | locus YKL190W, strain CNB1, stronger effect = lower value 0.604 | locus YLR058C, strain SHM2 (second series), stronger effect = lower value 0.824 | locus YLR085C, strain ARP6, stronger effect = lower value 0.227 | locus YML094W, strain GIM5, stronger effect = lower value 0.533 | locus YMR219W, strain ESC1, stronger effect = lower value 0.833 | locus YMR263W, strain SAP30, stronger effect = lower value 0.8 | locus YNL128W, strain TEP1, stronger effect = lower value 0.304 | locus YNL153C, strain GIM3, stronger effect = lower value 0.738 | locus YNL298W, strain CLA4 (second series), stronger effect = lower value 0.361 | locus YNR030W, strain Alg12, stronger effect = lower value 0.534 | [13] 0.496 | locus YPL055C, strain LGE1, stronger effect = lower value 0.805 | [14] 0.286 | locus YPR135W, strain CTF4, stronger effect = lower value 0.233
